IL1B secr inh: qHTS for Inhibitors of Inflammasome Signaling: IL-1-beta AlphaLISA Primary Screen. THP-1 LPS/ATP IL-1B secretion, AlphaLISA, 16 h; active compounds read low. activity change, % at 57.5 µM. 360,000 compounds, 4.7% hits; in the data active = activity change below about -50%; inconclusive = mostly about -30% to -49%; also: % is scaled to controls: 0 for no effect and ±100 for the full control effect
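THP-1 cells pretreated 1 hr with compounds (up to 57.5 uM final), then stimulated with LPS (250 ng/mL final) plus ATP (1.25 mM final); secreted IL-1B measured by AlphaLISA after 16 hr, decreased signal indicating inhibition.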
Giardia kill: Small Molecules that selectively kill Giardia lamblia: qHTS | Giardia lamblia trophozoite viability | activity change, % at 7.66 µM, hits read low | 340,000 compounds, 0.15% hits | AID 540267, 2011; in the data active = activity change below about -80%; inconclusive = between about -30% and that limit;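 also: parasites exposed to compound for two days anaerobically before the ATP read; % is scaled to controls: 0 for no effect and ±100 for the full control effect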
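Giardia trophozoites, 100 cells per well, were exposed to compounds for 48 hrs at 37 deg C under anaerobic conditions; viability was then read as ATP content by bioluminescence after 15-30 min at room temperature.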
TGFb SMAD3 inh: qHTS for Inhibitors of TGF-b. AID 588855, 2011. HepG2 CAGA-GFP TGF-b/SMAD3 reporter, GFP fluorescence, 18 h; TGF-beta stimulated, 500 pg/mL final. 410,000 compounds, 1.2% hits. Potency, µM (titrated, usually from 46.1 µM), without a hit: at the top dose activity, negative = inhibition, usual class: inhibitors; also: potency is read from the fitted curve at half-maximal effect; % is scaled to controls: 0 for no effect and ±100 for the full control effect; nearly all actives have a fitted effect of over 65% in size
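TGF-beta reporter screen: HEPG2 CAGA-GFP, 1% FBS, 500 pg/mL TGF-beta final, 18 h; per-cell GFP summed per well; curves fitted and categorized by class.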
HepG2 tox: qHTS for Inhibitors of TGF-b: Cytotox Counterscreen | HepG2 CAGA-GFP viability, ATP luminescence, 18 h | 410,000 compounds, 0.76% hits | Potency, µM (doses to about 46.1 µM), without a hit: at the top dose activity change, negative = cytotoxicity, hits mostly cytotoxic | AID 588856, 2011; also: potency is read from the fitted curve at half-maximal effect
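HepG2 CAGA-GFP cells (1000/well, DMEM with 1% FBS) received compound, then TGF-beta at 500 pg/mL final, and were incubated 18 hours at 37 degrees C. Viability was read by CellTiter-Glo luminescence. Media-only wells were set as complete cell-killing and DMSO as no toxicity.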
HT1080 IDH1KD tx: qHTS for induction of synthetic lethality in tumor cells producing 2HG: qHTS for the HT-1080-IDH1KD cell line; HT-1080 IDH1 knockdown viability, ATP luminescence, 48 h; Potency, µM (titrated, usually from 46.1 µM), inactives show at the top dose activity, negative = toxicity, most hits filed as cytotoxic; 360,000 compounds, 2% hits;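 also: potency is read from the fitted curve at half-maximal effect; 0% = DMSO wells and -100% = cell-free medium wells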
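CellTiter-Glo luminescence after 48 h compound exposure at 37 degrees C of IDH1-knockdown HT-1080 cells in 5% FBS RPMI. %Activity scaled between DMSO wells and cell-free media wells, with curves fitted and assigned curve classes.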
HT1080NT lethal: qHTS for induction of synthetic lethality in tumor cells producing 2HG: qHTS for the HT-1080-NT fibrosarcoma cell line. Potency, µM (titrated, usually from 46.1 µM), for inactives: top-dose activity, negative = less viability, actives largely listed as cytotoxic. 360,000 compounds, 1.6% hits. HT-1080-NT fibrosarcoma viability, CellTiter-Glo ATP luminescence, 48 h. AID 686970, 2013;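 also: NT is the 2HG producing partner of a matched IDH1 knockdown line; potency is read from the fitted curve at half-maximal effect; 0% = DMSO-treated cells and -100% = media-only wells without cells; nearly all actives have a fitted effect of over 55% in size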
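Compounds were tested in concentration-response format on HT-1080-NT cells for 48 hours at 37 degrees C. Cell viability came from CellTiter-Glo luminescence; curves were classified by r2, response magnitude and activity.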
Numbers without * were called inactive; ? = inconclusive; · = not tested or not shown. This is a sample that favours compounds with a hit; in the whole collection about 6.5% have one here. Unless noted, calls follow the shape of the dose curve; as a rule, active = well fitted curve in the direction sought with a large enough effect; inconclusive = small, poorly fitted or top-dose-only effect, or another doubt; inactive = no such curve, though single readings can be large; an effect the other way counts as inactive or inconclusive.

SMILES	IL1B secr inh	Giardia kill	TGFb SMAD3 inh	HepG2 tox	HT1080 IDH1KD tx	HT1080NT lethal
COCCCNC(=O)/C=C/c1ccc(Cl)cc1	0	-11	13%	-18%	-9%	2%
CC(=O)Nc1ccc2c(c1)Cc1cc(N3C(=O)C=CC3=O)ccc1-2	-12	-13	16µM*	-72%	?	-12%
Cc1ccc2nc(-c3cccc(Cl)c3)c(Cc3ccccc3)n2c1	-5	·	·	·	-10%	3%
COc1cccc(/C=C/c2nc(S(=O)(=O)c3ccccc3)c(N(C)C)o2)c1	?	3	4%	9%	10%	10%
COc1ccc(CN2CCC(CO)(Cc3cccc(C(F)(F)F)c3)CC2)cc1Cn1cccn1	-75*	-9	?	-81%	-1%	3%
Clc1ccc(C2=CSC3=NCCN23)c(Cl)c1	-51*	-6	-19%	-30%	-15%	5%
COc1ccccc1C=CC(=O)C=Cc1ccccc1OC	-104*	-1	10µM*	-94%	13µM*	?
CC1(C)Oc2ccc3ccc(=O)oc3c2/C(=C/N)C1=O	-16	-11	-1%	1%	-15%	-14%
CN(C(=O)/C=C/c1ccc(F)cc1)C1CCCCC1	?	-14	-23%	-72%	8%	13%
CC1CC(C)(C)Nc2ccc(N=O)cc21 (stereo not given)	-105*	-7	?	-7%	18µM*	15µM*
OCCN1CCN(CCCN2c3ccccc3Sc3ccc(Cl)cc32)CC1	0	7	?	16µM*	?	?
O=C(OCCN(CCOC(=O)c1ccncc1)S(=O)(=O)c1cccs1)c1ccncc1	17	-27	-10%	-1%	10%	7%
O=C(NCc1cccs1)c1noc2c1CCCC2	13	-8	-4%	-4%	18µM*	?
COc1ccc(CC(N)c2csc(NC(=O)Nc3ccc(F)cc3)n2)cc1 (stereo not given)	-65*	·	11µM*	18µM*	?	?
O=C(O)c1cc(O)c2c(c1)[C@@H]([C@H]1c3cc(C(=O)O)cc(O)c3C(=O)c3c(O[C@@H]4O[C@H](CO)[C@@H](O)[C@H](O)[C@H]4O)cccc31)c1cccc(O[C@@H]3O[C@H](CO)[C@@H](O)[C@H](O)[C@H]3O)c1C2=O	18	-15	14µM*	-27%	-25%	-23%
Cc1nc2c(-c3ccc(Cl)cc3)c(C)[nH]n2c(=O)c1Cc1ccccc1	109	0	11µM*	10µM*	?	?
CCOc1cc(C(=S)N2CCOCC2)ccc1OS(=O)(=O)c1ccc(OC)cc1	-29	-10	1%	-12%	-10%	-4%
C=CCn1c(C)cc(-c2csc(NCC)n2)c1C	-55*	30	?	-31%	?	?
Cc1ccc2nc(N/N=C/c3ccco3)cc(C)c2c1	-56*	14	?	11µM*	-1%	-8%
O=C(CNS(=O)(=O)Cc1ccccc1)NNc1ccccc1	6	·	-3%	1%	4.1µM*	?
COc1ccc(C(CNC(=O)COc2ccc(F)cc2Cl)N2CCOCC2)cc1 (stereo not given)	2	-9	20%	1%	-1%	3%
Cc1ccc(NS(=O)(=O)c2ccc(-c3cc(C)no3)cc2)c(C)c1	·	·	13µM*	-46%	·	·
N#C/C(=C\c1ccccc1)c1nc(-c2cc3cc(Br)ccc3oc2=O)cs1	·	·	-1%	-9%	·	·
